These results are taken from PubChem BioAssay (EPA / NIEHS).

Structures are written as SMILES. Calls of active or inactive are those of the source. How the source made its calls: active means hit-call score of the fitted dose curve at least 0.9, where 1 is the maximum; inactive means score below 0.9.

What all share (details): mRNA level, 48 h; actives raise or lower the signal
Read-out in assay [1]: Cyclin Dependent Kinase Inhibitor 1A (CDKN1A), CDKN1A (gene 1026)
Description: LTEA_HepaRG_CDKN1A: Life Technologies and Expression Analysis (LTEA) Assay for Cyclin Dependent Kinase Inhibitor 1A (CDKN1A) using HepaRG (AID 2283450). In outline:
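Differentiated HepaRG cells in serum-free induction medium, exposed 48 h in duplicate to eight half-log concentrations up to 100 uM in 0.5% DMSO. mRNA measured by TaqMan qRT-PCR, normalized to ACTB, GAPDH, POLR2A; bidirectional fit versus DMSO.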

Read-out in assay [2]: Cyclin D1 (CCND1), CCND1 (gene 595)
Put plainly: LTEA_HepaRG_CCND1: Life Technologies and Expression Analysis (LTEA) Assay for Cyclin D1 (CCND1) using HepaRG (AID 2283451). In short, it runs like this: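 Differentiated HepaRG cells exposed 48 h in serum-free induction medium to eight half-log concentrations from 100 uM top, 0.5% DMSO, duplicates. CCND1 mRNA measured by Fluidigm TaqMan qRT-PCR, normalised to ACTB, GAPDH, POLR2A; bidirectional fit.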

Read-out in assay [3]: flavin-containing dimethylaniline monooxygenases 3 (FMO3), FMO3 (gene 2328)
Description: LTEA_HepaRG_FMO3: Life Technologies and Expression Analysis (LTEA) Assay for flavin-containing dimethylaniline monooxygenases 3 (FMO3) using HepaRG (AID 2283453). In outline:
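HepaRG, 48 h exposure, 8-pt half-log series from 100 uM, 0.5% DMSO vehicle, duplicates; FMO3 transcript by Fluidigm TaqMan qRT-PCR, housekeeping-normalized; gain/loss fit vs DMSO.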

Read-out in assay [4]: Cytochrome P450 (CYP1A1), CYP1A1 (gene 1543)
Description: LTEA_HepaRG_CYP1A1: Life Technologies and Expression Analysis (LTEA) Assay for Cytochrome P450 (CYP1A1) using HepaRG (AID 2283454). In short, it runs like this:
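Differentiated human HepaRG cells, after 48 h plating, exposed in duplicate for 48 h in serum-free induction medium to 8 half-log concentrations up to 100 uM in 0.5% DMSO. CYP1A1 mRNA by qRT-PCR, normalized to ACTB/GAPDH/POLR2A; bidirectional fit versus DMSO.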

Read-out in assay [5]: CFLAR gene, CFLAR (gene 8837)
Description: LTEA_HepaRG_CFLAR: Life Technologies and Expression Analysis (LTEA) Assay for CFLAR gene using HepaRG (AID 2283455). In outline:
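HepaRG cells were plated for 48 h, switched to serum-free induction medium, then exposed in duplicate for 48 h to 8 concentrations (top 100 uM, half-log steps, 0.5% DMSO). CFLAR mRNA was measured by qRT-PCR, normalized to ACTB, GAPDH and POLR2A.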

Read-out in assay [6]: Forkhead box O1 (FOXO1), FOXO1 (gene 2308)
Description: LTEA_HepaRG_FOXO1: Life Technologies and Expression Analysis (LTEA) Assay for Forkhead box O1 (FOXO1) using HepaRG (AID 2283456). In outline:
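Differentiated human HepaRG cells in serum-free induction medium were exposed in duplicate for 48 h to eight half-log concentrations (top 100 uM, 0.5% DMSO). FOXO1 mRNA was measured by TaqMan qRT-PCR, normalised to ACTB, GAPDH and POLR2A, and fitted bidirectionally against DMSO.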

Read-out in assay [7]: growth arrest and DNA damage 45 (GADD45A), GADD45A (gene 1647)
Description: LTEA_HepaRG_GADD45A: Life Technologies and Expression Analysis (LTEA) Assay for growth arrest and DNA damage 45 (GADD45A) using HepaRG (AID 2283458). In short, it runs like this: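 Differentiated HepaRG cells were exposed in duplicate for 48 h in serum-free induction medium to 8-point half-log concentrations up to 100 uM in 0.5% DMSO. GADD45A mRNA was measured by TaqMan qRT-PCR, normalized to ACTB, GAPDH and POLR2A, with bidirectional fitting versus DMSO.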

Read-out in assay [8]: Forkhead box O3 (FOXO3), FOXO3 (gene 2309)
Description: LTEA_HepaRG_FOXO3: Life Technologies and Expression Analysis (LTEA) Assay for Forkhead box O3 (FOXO3) using HepaRG (AID 2283459). In outline:
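Differentiated human HepaRG cells in serum-free induction medium were exposed in duplicate for 48 h to eight half-log concentrations up to 100 uM in 0.5% DMSO. FOXO3 mRNA was quantified by qRT-PCR, normalized to ACTB, GAPDH and POLR2A, with bidirectional fitting versus DMSO.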

Read-out in assay [9]: ABC Transporter (ABCB1), ABCB1 (gene 5243)
Description: LTEA_HepaRG_ABCB1: Life Technologies and Expression Analysis (LTEA) Assay for ABC Transporter (ABCB1) using HepaRG (AID 2283460). In short, it runs like this: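 Differentiated human HepaRG cells, plated 48 h then switched to serum-free induction medium, were exposed in duplicate to eight half-log concentrations up to 100 uM in 0.5% DMSO for 48 h. ABCB1 mRNA was measured by TaqMan qRT-PCR, normalized to ACTB/GAPDH/POLR2A.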

Read-out in assay [10]: growth arrest and DNA damage 45 (GADD45B), GADD45B (gene 4616)
Put plainly: LTEA_HepaRG_GADD45B: Life Technologies and Expression Analysis (LTEA) Assay for growth arrest and DNA damage 45 (GADD45B) using HepaRG (AID 2283461). In short, it runs like this:
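Differentiated human HepaRG cells in serum-free induction medium exposed 48 h in duplicate to eight concentrations, top 100 uM, half-log steps, 0.5% DMSO. GADD45B mRNA by TaqMan qRT-PCR, normalized to ACTB, GAPDH, POLR2A; bidirectional fit versus DMSO.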

Read-out in assay [11]: ABC Transporter (ABCC3), ABCC3 (gene 8714)
Put plainly: LTEA_HepaRG_ABCC3: Life Technologies and Expression Analysis (LTEA) Assay for ABC Transporter (ABCC3) using HepaRG (AID 2283462). In outline: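 Differentiated human HepaRG cells exposed 48 h in serum-free induction medium, 0.5% DMSO vehicle, 8-point half-log series to 100 uM in duplicate. ABCC3 mRNA by qRT-PCR, normalised to ACTB, GAPDH, POLR2A; bidirectional fit vs DMSO.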

Read-out in assay [12]: ABC Transporter (ABCB11), ABCB11 (gene 8647)
Description: LTEA_HepaRG_ABCB11: Life Technologies and Expression Analysis (LTEA) Assay for ABC Transporter (ABCB11) using HepaRG (AID 2283463). In short, it runs like this:
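Differentiated human HepaRG cells were exposed for 48 h in serum-free induction medium to eight half-log concentrations up to 100 uM in 0.5% DMSO. ABCB11 mRNA was quantified by qRT-PCR, normalized to ACTB, GAPDH and POLR2A, and fitted bidirectionally versus DMSO.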

Read-out in assay [13]: ABC Transporter (ABCC2), ABCC2 (gene 1244)
Description: LTEA_HepaRG_ABCC2: Life Technologies and Expression Analysis (LTEA) Assay for ABC Transporter (ABCC2) using HepaRG (AID 2283464). In short, it runs like this:
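Differentiated HepaRG cells in serum-free induction medium exposed 48 h to eight half-log concentrations up to 100 uM, 0.5% DMSO, in duplicate. ABCC2 mRNA measured by qRT-PCR (TaqMan, Fluidigm), normalized to ACTB, GAPDH and POLR2A. Fitted in both directions against DMSO.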

Read-out in assay [14]: Broad substrate specificity ATP-binding cassette transporter ABCG2 (Homo sapiens) (UniProt Q9UNQ0)
Put plainly: LTEA_HepaRG_ABCG2: Life Technologies and Expression Analysis (LTEA) Assay for ABC Transporter (ABCG2) using HepaRG (AID 2283465). In outline: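 Differentiated HepaRG cells in serum-free induction medium were exposed for 48 h, in duplicate, to eight half-log concentrations up to 100 uM in 0.5% DMSO. ABCG2 mRNA was measured by TaqMan qRT-PCR, normalized to ACTB, GAPDH and POLR2A, and fitted bidirectionally versus DMSO.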

Read-out in assay [15]: ATP-citrate lyase (ACLY), ACLY (gene 47)
Put plainly: LTEA_HepaRG_ACLY: Life Technologies and Expression Analysis (LTEA) Assay for ATP-citrate lyase (ACLY) using HepaRG (AID 2283466). In outline:
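Differentiated human HepaRG cells in serum-free induction medium exposed 48 h, in duplicate, to eight half-log concentrations from 100 uM top in 0.5% DMSO; ACLY mRNA measured by qRT-PCR, normalized to ACTB, GAPDH, POLR2A, fitted bidirectionally versus DMSO.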

Read-out in assay [16]: Peroxisomal acyl-coenzyme A oxidase 1 (ACOX1) gene, ACOX1 (gene 51)
Description: LTEA_HepaRG_ACOX1: Life Technologies and Expression Analysis (LTEA) Assay for Peroxisomal acyl-coenzyme A oxidase 1 (ACOX1) gene using HepaRG (AID 2283467). In short, it runs like this:
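Differentiated human HepaRG cells were exposed in duplicate for 48 h in serum-free induction medium to eight half-log concentrations up to 100 uM in 0.5% DMSO. ACOX1 mRNA was then quantified by TaqMan qRT-PCR, normalized to ACTB, GAPDH and POLR2A.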

Read-out in assay [17]: Bcl-2 (BAD) gene, BAD (gene 572)
Put plainly: LTEA_HepaRG_BAD: Life Technologies and Expression Analysis (LTEA) Assay for Bcl-2 (BAD) gene using HepaRG (AID 2283469). In short, it runs like this:
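Differentiated human HepaRG cells in serum-free induction medium were exposed in duplicate for 48 h to eight concentrations (top 100 uM, half-log steps, 0.5% DMSO). BAD mRNA was quantified by qRT-PCR normalised to ACTB, GAPDH and POLR2A, with bidirectional fitting versus DMSO.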

Read-out in assay [18]: catalase (CAT), CAT (gene 847)
Description: LTEA_HepaRG_CAT: Life Technologies and Expression Analysis (LTEA) Assay for catalase (CAT) using HepaRG (AID 2283452). In short, it runs like this:
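Differentiated HepaRG cells in serum-free induction medium were dosed 48 h in duplicate, eight half-log concentrations from 100 uM in 0.5% DMSO. Transcript measured by TaqMan qRT-PCR, normalised to ACTB/GAPDH/POLR2A, fitted bidirectionally against DMSO.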

Broad substrate specificity ATP-binding cassette transporter ABCG2 (Homo sapiens), sequence (Q9UNQ0 whole entry, looked up): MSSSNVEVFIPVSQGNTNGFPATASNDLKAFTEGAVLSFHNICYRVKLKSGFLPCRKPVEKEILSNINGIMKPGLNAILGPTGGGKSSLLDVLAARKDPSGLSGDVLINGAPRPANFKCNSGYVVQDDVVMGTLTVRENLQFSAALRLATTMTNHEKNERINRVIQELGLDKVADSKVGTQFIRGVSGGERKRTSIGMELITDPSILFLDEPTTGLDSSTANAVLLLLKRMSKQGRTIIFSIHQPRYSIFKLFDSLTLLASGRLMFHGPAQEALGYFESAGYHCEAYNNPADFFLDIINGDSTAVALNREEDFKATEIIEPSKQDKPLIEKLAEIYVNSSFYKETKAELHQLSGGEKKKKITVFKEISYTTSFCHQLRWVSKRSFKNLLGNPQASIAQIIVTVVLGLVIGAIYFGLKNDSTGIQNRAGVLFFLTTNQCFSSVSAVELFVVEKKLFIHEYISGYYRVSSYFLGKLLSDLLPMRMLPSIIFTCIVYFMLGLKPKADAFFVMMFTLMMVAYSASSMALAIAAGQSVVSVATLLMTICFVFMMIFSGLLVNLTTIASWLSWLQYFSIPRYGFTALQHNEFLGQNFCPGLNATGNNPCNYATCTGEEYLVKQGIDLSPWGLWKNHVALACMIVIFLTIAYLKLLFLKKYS

By AC50 is commonly meant the midpoint of the concentration-response curve, whichever way the signal moves. In the case of `O=C(NS(=O)(=O)/C=C/c1cccs1)c1ccc(F)cc1Br`, the call in assay [1], in assay [2], in [3], in [5], in assay [6] and in assay [7] was inactive. In addition, the result in assay [8], in assay [10], in assay [11], in assay [15] and in assay [16] was inactive. Besides, the concentration at half-maximal activity (AC50) in assay [4] was 50 µM (active); in assay [9] it was 13.2 µM (active); in [12], 50 µM (active); in [13], 7.3 µM (active); in [14], 9.27 µM (active).

As to `S=c1[nH]c2ccccc2s1`, the result in assay [1], in assay [2], in [3], in assay [5], in assay [6] and in assay [7] was inactive. In addition, the call in assay [8], in assay [9], in [11], in assay [12], in assay [13] and in assay [14] was inactive. Besides, the compound was called inactive in [15] and in assay [17]. The AC50 in assay [4] was 10.1 µM (active).

Turning to `Cc1cc(Cc2ccc(N)c(C)c2)ccc1N`, the call in [2], in assay [18], in assay [3], in assay [5], in [6] and in assay [7] was inactive. Further, the compound was called inactive in [8], in assay [10], in [11], in [12], in assay [14] and in [15]. Also, the compound was classed as inactive in assay [17]. The AC50 in assay [4] was 50 µM (active); in assay [9] it was 33.6 µM (active); in assay [13] it was 50 µM (active).

As to `CC1(C)C(=O)NC(=O)N1CO`, the compound was classed as inactive in assay [1], in [2], in assay [3], in [5], in assay [6] and in assay [7]. Moreover, the compound was classed as inactive in [8], in assay [9], in assay [11], in assay [12], in assay [13] and in [14]. For the same compound, the compound was called inactive in assay [15], in [16] and in assay [17]. Moreover, in assay [4], the AC50 was 50 µM (active).
